Among the data in PubChem BioAssay are growth inhibition, inhibition and outcome values, retold here.

Several values for one entry are separate records, joined by “and”; a condition that tells them apart may be missing. Equal entries are not always repeated. For some assays here: Measured potencies and affinities stand elsewhere. The source holds several records for some structures; these can differ, active in one and inactive in another. Activity calls are given as the source filed them. Unless noted, how the calls were made is not given here.

Experiment [1] is described as follows: antimalarial activity against Dd2 strain (AID 2302;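 active means growth inhibition above 50% at the single 2 µM test dose, taken to imply half-maximal potency below 2 µM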;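 further: 0% = DMSO untreated growth and 100% = chloroquine plus artemisinin killed control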). Conditions: P. falciparum Dd2 in RBCs, LDH growth readout, 72 h; at 2 µM; stronger effect = higher value.
Experiment [2] is described as follows: HepG2 cytotoxicity, primary screen, cytotoxicity control for P. falciparum antimalarial project, cell-based, ATP luminescence (AID 2303;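 active means inhibition above 50%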;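 further: 0% = DMSO wells and 100% = digitonin-killed cells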). The note with it: HepG2 viability, 24-48 h, at 10 µM, stronger effect = higher value.
Experiment [3] concerns the target L-lactate dehydrogenase (Plasmodium falciparum (isolate CDC / Honduras)) (UniProt Q27743). The experiment in a line: PfLDH activity inhibition – cell lysate, 3D7 strain, counter-screen for P. falciparum growth inhibition project (AID 2304).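 Further: 0% = vehicle and 100% = reference inhibitor.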 Conditions: P. falciparum 3D7 crude extract, LDH APAD/NBT absorbance; at 2 µM; stronger effect = higher value. (The purpose of a counterscreen is to sort out artefacts and off-target activity.)

The nature of experiment [4]: inhibition of 3D7 malaria parasite growth – strain 3D7 (AID 2306).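 Further: 0% = DMSO wells and 100% = chloroquine plus artemisinin control wells.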 The note with it: P. falciparum 3D7 erythrocytic growth, LDH absorbance, 72 h; at 2 µM; stronger effect = higher value.
Experiment [5] deals with Calcium-dependent protein kinase 1 (Plasmodium falciparum (isolate 3D7)) (UniProt P62344). As to the kind of experiment: PfCDPK1 kinase inhibitors, biochemical, TCAMS library (AID 1159585; cut-off not given, nearly all actives have IC50 up to about 0.98 µM;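 further: inhibitors leave more ATP so luminescence rises with inhibition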). Conditions: recombinant PfCDPK1, Kinase-Glo ATP depletion luminescence. On the technique in general: Kinase-Glo measures the ATP left after a reaction by luminescence.
Experiment [6] has as its target Plasmodium falciparum protein kinase 6 (PK6, PF3D7_1337100) (UniProt Q8IDW1). As to the kind of experiment: PfPK6 kinase inhibitors, biochemical, TCAMS library (AID 1159586). The note with it: recombinant PfPK6, Kinase-Glo ATP depletion luminescence.
Experiment [7] has as its target Protein kinase 7 (PK7), Plasmodium falciparum 3D7 (PF3D7_0213400) (UniProt Q7YTF7). The experiment in a line: inhibition of Plasmodium PK7 catalytic activity – biochemical, TCAMS antimalarial set, Kinase-Glo luminescence (AID 1159587). The note with it: recombinant PfPK7, Kinase-Glo ATP depletion luminescence.
The target of experiment [8] is Calcium-dependent protein kinase 4 (Plasmodium falciparum (isolate 3D7)) (UniProt Q8IBS5). As to the kind of experiment: PfCDPK4 kinase inhibitors, biochemical, TCAMS library (AID 1159588; cut-off not given, nearly all actives have IC50 up to about 0.91 µM). Conditions: recombinant PfCDPK4, Kinase-Glo ATP depletion luminescence.
Chain of Calcium-dependent protein kinase 4 (Plasmodium falciparum (isolate 3D7)) (Q8IBS5 whole entry, looked up): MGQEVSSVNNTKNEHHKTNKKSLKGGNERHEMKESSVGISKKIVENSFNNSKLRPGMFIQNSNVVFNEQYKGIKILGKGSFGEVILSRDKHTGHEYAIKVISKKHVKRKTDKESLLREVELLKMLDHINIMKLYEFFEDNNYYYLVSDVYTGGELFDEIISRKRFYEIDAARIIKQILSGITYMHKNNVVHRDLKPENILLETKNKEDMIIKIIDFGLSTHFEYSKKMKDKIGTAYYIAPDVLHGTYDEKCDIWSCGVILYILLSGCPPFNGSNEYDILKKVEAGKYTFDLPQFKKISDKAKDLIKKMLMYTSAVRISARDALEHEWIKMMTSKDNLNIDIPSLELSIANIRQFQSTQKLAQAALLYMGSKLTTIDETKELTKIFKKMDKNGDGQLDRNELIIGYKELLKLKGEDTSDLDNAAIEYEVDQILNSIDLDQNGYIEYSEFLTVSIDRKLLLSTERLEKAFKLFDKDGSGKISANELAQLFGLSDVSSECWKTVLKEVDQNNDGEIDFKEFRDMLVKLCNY

Chain of L-lactate dehydrogenase (Plasmodium falciparum (isolate CDC / Honduras)) (Q27743 whole entry, looked up): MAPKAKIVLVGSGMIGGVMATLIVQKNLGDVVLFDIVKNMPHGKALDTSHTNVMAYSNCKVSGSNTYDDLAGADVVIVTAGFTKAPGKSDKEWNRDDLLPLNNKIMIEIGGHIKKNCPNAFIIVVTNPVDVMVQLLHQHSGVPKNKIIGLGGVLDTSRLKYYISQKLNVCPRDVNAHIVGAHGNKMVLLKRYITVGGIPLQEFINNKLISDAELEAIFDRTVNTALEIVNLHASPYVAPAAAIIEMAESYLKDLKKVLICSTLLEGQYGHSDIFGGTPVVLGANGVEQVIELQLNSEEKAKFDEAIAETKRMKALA
Chain of Protein kinase 7 (PK7), Plasmodium falciparum 3D7 (PF3D7_0213400) (Q7YTF7 1-343): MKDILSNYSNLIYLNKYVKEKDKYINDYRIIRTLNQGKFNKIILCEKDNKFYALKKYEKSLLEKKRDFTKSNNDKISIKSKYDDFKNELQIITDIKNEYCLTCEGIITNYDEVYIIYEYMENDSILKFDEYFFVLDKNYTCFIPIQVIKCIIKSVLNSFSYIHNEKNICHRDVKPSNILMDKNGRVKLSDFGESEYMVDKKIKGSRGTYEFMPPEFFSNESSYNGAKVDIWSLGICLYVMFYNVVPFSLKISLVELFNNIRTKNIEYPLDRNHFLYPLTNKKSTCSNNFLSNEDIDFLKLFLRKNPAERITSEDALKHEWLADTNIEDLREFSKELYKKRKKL
Chain of Plasmodium falciparum protein kinase 6 (PK6, PF3D7_1337100) (Q8IDW1 1-305): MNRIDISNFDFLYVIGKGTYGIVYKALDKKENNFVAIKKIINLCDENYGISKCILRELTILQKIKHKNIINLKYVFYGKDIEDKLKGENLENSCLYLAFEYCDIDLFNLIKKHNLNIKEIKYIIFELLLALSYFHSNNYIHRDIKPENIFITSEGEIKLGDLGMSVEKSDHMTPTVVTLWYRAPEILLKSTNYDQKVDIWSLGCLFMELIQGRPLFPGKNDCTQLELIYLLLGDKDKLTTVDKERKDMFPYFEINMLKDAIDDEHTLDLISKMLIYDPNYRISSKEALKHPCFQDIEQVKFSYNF
Chain of Calcium-dependent protein kinase 1 (Plasmodium falciparum (isolate 3D7)) (P62344 whole entry, looked up): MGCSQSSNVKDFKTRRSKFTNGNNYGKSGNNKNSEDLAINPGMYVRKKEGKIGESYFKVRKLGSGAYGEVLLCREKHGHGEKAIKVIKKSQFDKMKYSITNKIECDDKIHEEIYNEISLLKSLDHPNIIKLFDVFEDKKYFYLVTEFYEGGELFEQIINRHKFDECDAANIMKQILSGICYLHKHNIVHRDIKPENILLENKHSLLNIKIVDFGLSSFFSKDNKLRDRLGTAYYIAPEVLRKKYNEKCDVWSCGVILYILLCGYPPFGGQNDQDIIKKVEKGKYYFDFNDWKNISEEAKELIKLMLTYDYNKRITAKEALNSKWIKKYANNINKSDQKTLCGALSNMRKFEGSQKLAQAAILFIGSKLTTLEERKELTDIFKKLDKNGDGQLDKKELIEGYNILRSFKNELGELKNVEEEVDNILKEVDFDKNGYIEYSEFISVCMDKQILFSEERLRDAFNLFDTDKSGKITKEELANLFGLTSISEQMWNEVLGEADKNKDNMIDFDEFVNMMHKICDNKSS

What is called inhibition is the relative decrease from the control value, in per cent. Take `O=C(/C=C/c1ccc(Cl)c(Cl)c1)N1CCC(CN2CCC(c3c(Br)[nH]c4ccccc34)CC2)CC1`: the growth inhibition was 99% (active) in experiment [1] and 100% (active) in experiment [4]. Further, the results for the inhibition in experiment [2] and in experiment [3] were 41% (inactive) and -4% (inactive), respectively. The result in experiment [5], in experiment [6], in experiment [7] and in experiment [8] was inactive.

For the molecule `CC[C@H]1CN2CC[C@@H]1C[C@H]2[C@H](O)c1cc(N2CCC(CO)CC2)nc2ccc(OC)cc12`, the growth inhibition in experiment [1] and in experiment [4] was 99% (active) each time. Moreover, the inhibition in experiment [2] was 4% (inactive); in experiment [3] it was -1% (inactive). The result in experiment [5], in experiment [6], in experiment [7] and in experiment [8] was inactive.

Consider `Cc1[nH]c2ccc(NS(C)(=O)=O)cc2c1C1CCN(CC2CCN(C(=O)/C=C/c3ccc(Cl)c(Cl)c3)CC2)CC1`, for which the figures for the growth inhibition in experiment [1] and in experiment [4] were 83% (active) and 99% (active), respectively. Moreover, the inhibition in experiment [2] is 15% (inactive); in experiment [3] it was -4% (inactive). Further, the outcome in experiment [5], in experiment [6], in experiment [7] and in experiment [8] was inactive.

In the case of `COc1cc(C(=O)NC2CCC(CN3CCC(c4c[nH]c5ccccc45)CC3)CC2)cc(Cl)n1` (stereo unspecified), the growth inhibition was 45% (inactive) in experiment [1] and 99% (active) in experiment [4]. Further, the inhibition was 33% (inactive) in experiment [2] and -1% (inactive) in experiment [3]. For the same molecule, the result in experiment [5], in experiment [6], in experiment [7] and in experiment [8] was inactive.

In the case of `CC(=O)Nc1ccc(OCCN(CC(C)(C)C)c2ccc(C#N)c(C(F)(F)F)c2)c(Cl)c1`, the figures for the growth inhibition in experiment [1] and in experiment [4] were 93% (active) and 87% (active), respectively. Moreover, the results for the inhibition in experiment [2] and in experiment [3] were -6% (inactive) and -1% (inactive), respectively. Besides, the outcome in experiment [5], in experiment [6], in experiment [7] and in experiment [8] was inactive.

As for `Fc1ccc(N(c2nc(-c3cc(F)cc(C(F)(F)F)c3)cs2)C2CCNCC2)cc1`, the values for the growth inhibition in experiment [1] and in experiment [4] were 10% (inactive) and 95% (active), respectively. Moreover, the inhibition in experiment [2] was 35% (inactive); in experiment [3], -3% (inactive). The outcome in experiment [5], in experiment [6], in experiment [7] and in experiment [8] was inactive.

Turning to `N#Cc1ccc(N(CCCO)Cc2ccccc2C(F)(F)F)cc1C(F)(F)F`, the figures for the growth inhibition in experiment [1] and in experiment [4] were 23% (inactive) and 91% (active), respectively. Also, the inhibition in experiment [2] is 7% (inactive); in experiment [3], -5% (inactive). Further, the outcome in experiment [5], in experiment [6], in experiment [7] and in experiment [8] was inactive.

Take `CC(Cc1ccc(OCc2ccccc2)cc1)NCC(O)c1cccc(Cl)c1` (stereo unspecified): the growth inhibition in experiment [1] and in experiment [4] was 99% (active) throughout. The inhibition in experiment [2] is 50% (active); in experiment [3], 5% (inactive). For the same molecule, the outcome in experiment [5], in experiment [6], in experiment [7] and in experiment [8] was inactive.

With `CCCCCCCc1cc(=O)c2ccccc2[nH]1`, the growth inhibition in experiment [1] was 94% (active); in experiment [4], 96% (active). Further, the results for the inhibition in experiment [2] and in experiment [3] were 5% (inactive) and 1% (inactive), respectively. The result in experiment [5], in experiment [6], in experiment [7] and in experiment [8] was inactive.

For the molecule `CC(C)CCNC(=O)c1cc(C(=O)c2cc(F)ccc2O)cn(CCC(C)C)c1=O`, the growth inhibition in experiment [1] was 45% (inactive); in experiment [4], 100% (active). Further, the inhibition is 14% (inactive) in experiment [2] and -1% (inactive) in experiment [3]. In addition, the result in experiment [5], in experiment [6], in experiment [7] and in experiment [8] was inactive.

`CCC1CN2CCc3cc(OC)c(OC)cc3C2CC1CC1NCCc2c1[nH]c1ccc(O)cc21` (stereo unspecified): the growth inhibition is 100% (active) in experiment [1] and 99% (active) in experiment [4]. In addition, the inhibition in experiment [2] was 45% (inactive); in experiment [3] it was -7% (inactive). In addition, the outcome in experiment [5], in experiment [6], in experiment [7] and in experiment [8] was inactive.

In the case of `C1=C(c2c[nH]c3ccccc23)CCN(Cc2ccccc2)C1`, the growth inhibition in experiment [1] is 80% (active); in experiment [4], 91% (active). Besides, the inhibition is 22% (inactive) in experiment [2] and -1% (inactive) in experiment [3]. In addition, the result in experiment [5], in experiment [6], in experiment [7] and in experiment [8] was inactive.

With `CN(c1cc(NC(=O)c2ccc(F)cc2)ccn1)C1CCN(Cc2cccc(O)c2)CC1`, the growth inhibition in experiment [1] is 82% (active); in experiment [4], 100% (active). In addition, the inhibition in experiment [2] was 3% (inactive); in experiment [3], 2% (inactive). Moreover, the result in experiment [5], in experiment [6], in experiment [7] and in experiment [8] was inactive.

Regarding `CC[C@H]1CN2CC[C@@H]1C[C@H]2[C@H](O)c1cc(N2CCC(O)(c3ccccc3)CC2)nc2ccc(OC)cc12`, the growth inhibition in experiment [1] was 98% (active); in experiment [4] it was 101% (active). For the same molecule, the inhibition in experiment [2] is 14% (inactive); in experiment [3], -2% (inactive). Further, the result in experiment [5], in experiment [6], in experiment [7] and in experiment [8] was inactive.

As for `CCCc1cc(O)c2c3c(c(=O)oc2c1)CN(C)CC3`, the values for the growth inhibition in experiment [1] and in experiment [4] were 50% (active) and 98% (active), respectively. In addition, the figures for the inhibition in experiment [2] and in experiment [3] were 12% (inactive) and 0% (inactive), respectively. The result in experiment [5], in experiment [6], in experiment [7] and in experiment [8] was inactive.

For the molecule `CC(Cc1ccc(NC(=O)CCNCc2ccccc2)cc1)NCCc1cccc(Cl)c1` (stereo unspecified), the growth inhibition was 100% (active) in experiment [1] and 101% (active) in experiment [4]. Further, the inhibition is 101% (active) in experiment [2] and 3% (inactive) in experiment [3]. Moreover, the outcome in experiment [5], in experiment [6], in experiment [7] and in experiment [8] was inactive.

Turning to `COC(=O)c1ccc(CC(C)NCC(O)c2cccc(C(F)(F)F)c2)cc1F` (stereo unspecified), the growth inhibition in experiment [1] is 47% (inactive); in experiment [4] it was 82% (active). In addition, the inhibition was 1% (inactive) in experiment [2] and 7% (inactive) in experiment [3]. Further, the result in experiment [5], in experiment [6], in experiment [7] and in experiment [8] was inactive.

As for `O=C(/C=C/c1ccc(C(F)(F)F)cc1)NC1CCC(CN2CCC(c3c[nH]c4ccccc34)CC2)CC1` (stereo unspecified), the growth inhibition was 97% (active) and 100% (active) in experiment [1]; 98% (active) and 101% (active) in experiment [4]. Further, the inhibition is 42% (inactive) and 73% (active) in experiment [2]; -2% (inactive) and -3% (inactive) in experiment [3]. In addition, the result in experiment [5], in experiment [6], in experiment [7] and in experiment [8] was inactive.

For `CC(=O)C1(c2ccccc2)CCN(CCC(NC(=O)c2cc(C(F)(F)F)cc(C(F)(F)F)c2)c2ccc(Cl)c(Cl)c2)CC1` (stereo unspecified), the growth inhibition was 82% (active) in experiment [1] and 91% (active) in experiment [4]. For the same molecule, the values for the inhibition in experiment [2] and in experiment [3] were 9% (inactive) and 2% (inactive), respectively. Moreover, the outcome in experiment [5], in experiment [6], in experiment [7] and in experiment [8] was inactive.

With `O=S(=O)(NC1CCC(CN2CCC(c3c[nH]c4ccccc34)CC2)CC1)c1ccc(Cl)c(Cl)c1` (stereo unspecified), the values for the growth inhibition in experiment [1] and in experiment [4] were 32% (inactive) and 97% (active), respectively. Also, the inhibition in experiment [2] is 36% (inactive); in experiment [3], 0% (inactive). Also, the outcome in experiment [5], in experiment [6], in experiment [7] and in experiment [8] was inactive.

For `CN1CC=C(c2c[nH]c3ccc(OC(=O)c4ccccc4)cc23)C1`, the growth inhibition in experiment [1] was 97% (active); in experiment [4], 96% (active). Further, the figures for the inhibition in experiment [2] and in experiment [3] were 12% (inactive) and 1% (inactive), respectively. Further, the outcome in experiment [5], in experiment [6], in experiment [7] and in experiment [8] was inactive.

For the molecule `CC(=O)N(Cc1ccc(-c2ccc(CNCCc3ccccc3)cc2)cc1)C1CCN(Cc2ccccc2)CC1`, the growth inhibition was 15% (inactive) in experiment [1] and 95% (active) in experiment [4]. For the same molecule, the inhibition was 45% (inactive) in experiment [2] and -2% (inactive) in experiment [3]. Besides, the outcome in experiment [5], in experiment [6], in experiment [7] and in experiment [8] was inactive.
